Results as given in PubChem BioAssay (NCI).
Several values for one entry are separate records, joined by “and”; a condition that tells them apart may be missing. Equal values may be shown once. About 83,000 compounds went through this panel and 20% of them were active in at least one assay; those are over-represented in the sample as a whole.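 Testing used 96-well plates and a 48-hour single-concentration exposure. Example: -40 means 40% of the starting cells died.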 A number with no mark means an inactive call. Activity calls are given as the source filed them. How the source made its calls: active means growth percent below 10; inactive means the rest.

Key:
Assay in all cases: NCI-60 one-dose screen, 48 h (100 = growth as untreated, 0 = no growth, -100 = all killed)
[1] = test system: UACC-62 melanoma; conditions: 10 µM unless noted
[2] = test system: TK-10 renal; conditions: 10 µM unless noted
[3] = test system: HT29 colon; conditions: 10 µM unless noted
[4] = test system: SNB-75 CNS; conditions: 10 µM unless noted
[5] = test system: U251 CNS; conditions: 10 µM unless noted
[6] = test system: PC-3 prostate; conditions: 10 µM unless noted
[7] = test system: SK-MEL-5 melanoma; conditions: 10 µM unless noted
[8] = test system: LOX IMVI melanoma; conditions: 10 µM
[9] = test system: SK-MEL-28 melanoma; conditions: 10 µM unless noted
[10] = test system: EKVX NSCLC; conditions: 10 µM unless noted
[11] = test system: SN12C renal; conditions: 10 µM unless noted
[12] = test system: ACHN renal; conditions: 10 µM unless noted
[13] = test system: CAKI-1 renal; conditions: 10 µM unless noted
[14] = test system: A498 renal; conditions: 10 µM unless noted
[15] = test system: CCRF-CEM leukemia; conditions: 10 µM unless noted
[16] = test system: MOLT-4 leukemia; conditions: 10 µM unless noted
[17] = test system: SNB-19 CNS; conditions: 10 µM unless noted
[18] = test system: SK-MEL-2 melanoma; conditions: 10 µM unless noted
[19] = test system: UO-31 renal; conditions: 10 µM unless noted

| Structure (SMILES) | growth [1] | growth [2] | growth [3] | growth [4] | growth [5] | growth [6] | growth [7] | growth [8] | growth [9] | growth [10] | growth [11] | growth [12] | growth [13] | growth [14] | growth [15] | growth [16] | growth [17] | growth [18] | growth [19] |
| --- | --- | --- | --- | --- | --- | --- | --- | --- | --- | --- | --- | --- | --- | --- | --- | --- | --- | --- | --- |
| CC1(C=O)CCC23COC4(CCC5C6(C)CCC(OC7OCC(OC8OC(CO)C(O)C(OC9OC(CO)C(O)C(O)C9O)C8OC8OCC(O)C(O)C8O)C(O)C7OC7OC(CO)C(O)C(O)C7O)C(C)(C)C6CCC5(C)C4(C)CC2O)C3C1 (stereo not drawn) | -69% [100 µM] (active) and -57.3% [100 µM] (active) | -87.3% [100 µM] (active) and -69.8% [100 µM] (active) |  |  |  |  |  |  |  |  |  |  |  |  |  |  |  |  |  |
| COc1cc(NC(=O)C2=C(C)NC(C)=C(C(=O)Nc3cc(OC)c(Cl)cc3OC)C2c2cccc([N+](=O)[O-])c2)c(OC)cc1Cl | 27.6% | 70.6% | 40.6% | 45.3% | 31.6% | 16.8% | -5.53% (active) | 22.8% | 24.4% | 28.7% | 32.2% | 29.2% | 21.4% | 75.3% | 12.3% | 10.3% |  |  |  |
| CCC[CH2][Sn]1([CH2]CCC)[O]C2C(CO)OC(n3ccc(N)nc3=O)C2[O]1 (stereo not drawn) | -89% (active) | -98.2% (active) | -69.8% (active) | -21.2% (active) |  | -11.3% (active) | -72.1% (active) | -57% (active) | -90.3% (active) |  | -52.6% (active) | -83.9% (active) | -82.7% (active) | -94.5% (active) | -30.7% (active) | -26.6% (active) | 28.4% | -91.9% (active) | -78.2% (active) |
| CCOc1cc(F)c([N+](=O)[O-])cc1[N+](=O)[O-] | 78.2% | 12.5% | 2.66% (active) | 64.5% | 29.6% |  | 76.7% | -44% (active) | 70.1% | 101% | 90.5% | 12.7% | 18.8% | 101% | 9.98% (active) | 9.18% (active) | 92.2% | 50.4% | 45.4% |
| CC(/C=N/NC(N)=S)Cc1ccc(C(C)C)cc1 (stereo not drawn) | 54.5% | 99.6% | 47.1% | 71.4% | 88.7% | 73.5% |  | 79.5% | 82.4% | 80.5% |  | 103% | 58.7% | 51% | 65.9% |  | 69.3% | 54.4% | 45% |
| c1ccc(-c2cc3cc4ccccc4cn3c2)cc1 |  | 101% |  | 89.9% | 82.4% | 78.9% | 80.6% | 86% | 98.5% | 85.3% |  | 89.6% |  | 96.3% | 90.2% | 83.2% | 92.3% | 90.1% | 60.9% |
| O=C1C=CC(=O)N1c1cc(Cl)c(Cl)cc1Cl | 105% | 106% |  | 82.1% | 101% | 100% | 111% | 97.9% | 107% |  | 104% | 96% |  | 105% | 37.5% | 95.5% | 108% | 87.2% | 76.7% |
| O=C(Cc1nc2cc(Cl)c(Cl)cc2nc1CC(=O)c1ccccc1)c1ccccc1 | 56.9% | 119% | 65.3% | 70.4% | 86.6% | 59.4% | 90.3% | 62.2% | 91.1% | 51.4% | 75.4% | 59.2% | 68.6% | 125% | 27.1% | 28.9% |  | 90.2% |  |
| CC12CCC(O)CC1=CCC1C2CCC2(C)C3=NN=CC3CC12 (stereo not drawn) | 92.5% | 108% | 99% | 93.7% | 101% | 103% | 96.4% | 100% | 103% | 81.9% | 105% |  | 127% | 124% | 91% | 83.8% | 103% |  | 105% |
| Cc1cc(C)c(C#N)c(Sc2nc(C)c([N+](=O)[O-])c(C)c2C#N)n1 | 66.8% | 75.2% |  | 66% |  |  | 86.5% | 1.66% (active) | 78.7% |  | 47.4% | 39.3% | 0.956% (active) | 110% |  | 39.7% | 98.4% | 69.4% | 39.3% |
